Test results reported in the supplement of paper PMC13380429.
A number with no mark means an inactive call.

System: Vero E6 infected with SARS-CoV-2
Experiment: inhibition of SARS-CoV-2 cytopathic effect; higher = more antiviral protection, active = above 15
Details: 48 h

Row | Compound | inhibition of SARS-CoV-2 cytopathic effect (1 nM) [%] | inhibition of SARS-CoV-2 cytopathic effect (8.33 nM) [%] | inhibition of SARS-CoV-2 cytopathic effect (100 nM) [%] | inhibition of SARS-CoV-2 cytopathic effect (833.33 nM) [%] | inhibition of SARS-CoV-2 cytopathic effect (10000 nM)
1 | O=C(O)CC1CC(c2ccccc2)=NO1 (stereo not given) | -0.73 | 0.07 | -0.78 | 2.86 | 0.36%
2 | CSCC[C@H](NC(=O)[C@H](Cc1ccccc1)NC(=O)CNC(=O)CNC(=O)[C@@H](N)Cc1ccc(O)cc1)C(=O)O [metenkephalin] | 0.74 | -1.23 | 1.24 | -4.78 | -5.57%
3 | CCCSc1nc(N[C@@H]2C[C@H]2c2ccc(F)c(F)c2)c2nnn([C@@H]3C[C@H](OCCO)[C@@H](O)[C@H]3O)c2n1 [ticagrelor] | -0.64 | 1.24 | -0.46 | 0.82 | 1.32%
4 | Cc1ccc(S(=O)(=O)NC(=O)NN2CCCCCC2)cc1 [tolazamide] | 1.07 | -0.36 | 0.85 | 1.43 | 2.51%
5 | Cc1onc(-c2ccccc2Cl)c1C(=O)N[C@@H]1C(=O)N2[C@@H]1SC(C)(C)[C@@H]2C(=O)O [cloxacillin] | 2.33 | -1.52 | 0.8 | 3.43 | 1.27%
6 | CCc1nc2ccc(Cl)cn2c1C(=O)NCc1ccc(N2CCC(c3ccc(OC(F)(F)F)cc3)CC2)cc1 | 0.5 | 1.98 | -0.55 | 0.62 | -1.65%
7 | CCC(=O)NO | 3 | 3.18 | 1.27 | 1.39 | 2.29%
8 | CC1=C(/C=C/C(C)=C/C=C/C(C)=C/C=C/C=C(C)/C=C/C=C(C)/C=C/C2=C(C)CCCC2(C)C)C(C)(C)CCC1 [beta-carotene] | -0.41 | 1.55 | 1.56 | 1.85 | -0.57%
9 | C[C@H](Nc1ncnc2nc[nH]c12)c1cc2cccc(Cl)c2c(=O)n1-c1ccccc1 [duvelisib] | -1.06 | -0.83 | -1.82 | 0.25 | -3.79%
10 | CN(C)Cc1cccc(N/C(=C2\C(=O)Nc3cc(C(N)=O)ccc32)c2ccccc2)c1 | -2.86 | 2.55 | 0.04 | 2.08 | 2.55%
11 | COc1ccc2c(O[C@@H]3C[C@H]4C(=O)N[C@]5(C(=O)NS(=O)(=O)C6CC6)C[C@H]5/C=C\CCCCN(C)C(=O)[C@@H]4C3)cc(-c3nc(C(C)C)cs3)nc2c1C [simeprevir] | -0.41 | 3.7 | 2.68 | -2.31 | 2.37%
12 | Brc1c(Br)c(Br)c2[nH]nnc2c1Br [4,5,6,7-tetrabromobenzotriazole] | 1.42 | 3.75 | -0.07 | 1.63 | 3.61%
13 | O=C(O)c1cc(O)c2c3nc4ccccc4oc-3cc(=O)c2n1 [pirenoxine] | 0.17 | 3.09 | 2.36 | -0.17 | 3.17%
14 | CC(C)CC(NC(=O)OCC1c2ccccc2-c2ccccc21)C(=O)O (stereo in doubt) | 1.66 | 2.4 | 2.95 | 3.51 | 0.68%
15 | CCOC(=O)n1ccn(C)c1=S [carbimazole] | -1.34 | -2.13 | -2.63 | -3.71 | 1.38%
16 | FC(F)(F)c1cccc(C2=CCN(CCc3ccc4ccccc4c3)CC2)c1 [xaliproden] | -0.86 | -1.4 | 1.4 | 0.49 | 0.49%
17 | CCn1c(-c2nonc2N)nc2cnc(Oc3cccc(NC(=O)c4ccc(OCCN5CCOCC5)cc4)c3)cc21 | 3.5 | 0.11 | -2.86 | -4.75 | -5.7%
18 | O=C1CCCCCCCCCCCCCCO1 [oxacyclohexadecan-2-one] | -0.21 | 0.27 | 0.06 | 1.81 | -1.21%
19 | C#C[C@]1(O)CC[C@H]2[C@@H]3CCC4=CC(=O)CC[C@@H]4[C@H]3C(=C)C[C@@]21CC [etonogestrel] | -0.26 | -1.3 | -4.31 | -3.15 | -3.98%
20 | C=CCOc1ccccc1OCC(O)CNC(C)C (stereo not given) [oxprenolol] | 1.58 | -0.87 | -1.99 | -0.79 | -0.79%

Row | Compound | inhibition of SARS-CoV-2 cytopathic effect (1 nM) [%] | inhibition of SARS-CoV-2 cytopathic effect (8.33 nM) [%] | inhibition of SARS-CoV-2 cytopathic effect (100 nM) [%] | inhibition of SARS-CoV-2 cytopathic effect (833.33 nM) [%] | inhibition of SARS-CoV-2 cytopathic effect (10000 nM)
21 | COC(=O)CC[C@@H]1N=C(c2ccccn2)c2cc(Br)ccc2-n2c(C)cnc21 [remimazolam] | 0.83 | 1.12 | 2.32 | 0.51 | -1.57%
22 | COc1cc2c(cc1F)C(c1ccccc1Cl)=Nc1c(n[nH]c1C)N2 | 1.86 | 1.62 | -1.34 | 2.98 | 2.4%
23 | Cc1ccc(/C(=C\CN2CCCC2)c2cccc(/C=C/C(=O)O)n2)cc1 [acrivastine] | 0.5 | -0.13 | 0.75 | 6.14 | 1.35%
24 | C[C@]12C=CC(=O)C=C1CC[C@@H]1[C@@H]2C(=O)C[C@@]2(C)[C@H]1CC[C@]2(O)C(=O)CO [prednisone] | -1.14 | -0.26 | -3.03 | -1.05 | 1.02%
25 | CC(O)CC(=O)O (stereo not drawn) [beta-hydroxybutyrate] | 7.02 | 2.5 | -2.77 | -2.16 | -1.85%
26 | COc1cc(Oc2ccnc3cc(OC)c(OC)cc23)ccc1NC(=O)NC(C)c1nccs1 (stereo not given) | -1.6 | 0.95 | 1.7 | 0.48 | -1.8%
27 | N#CN=C(NCCCCCCOc1ccc(Cl)cc1)Nc1ccncc1 | 0.77 | -0.03 | -4.25 | -15 | -17.4%
28 | O=C(O)CCCCC(=O)O [adipic-acid] | -3.52 | -3 | -0.01 | -2.5 | -1.83%
29 | Nc1ncnc2c1c(-c1cccc(OCc3ccccc3)c1)cn2C1CC(CN2CCCC2)C1 (stereo in doubt) | -0.48 | 0.04 | 1.98 | 0.14 | 27.9% (active)
30 | Cc1c(Cn2c(C)nc3c(C(=O)O)cc(N4CCOCC4)cc32)cccc1C(F)(F)F | 1.56 | 4.39 | 3.91 | -2.09 | -2.66%
31 | O=C(O)c1cc(O)c2c(Cl)cc(Cl)cc2n1 [5,7-dichlorokynurenic-acid] | 1.65 | -2.54 | -2.79 | 0.55 | -0.44%
32 | CN1C(=O)CC(c2ccccc2)C1=O (stereo not given) [phensuximide] | 2.58 | 3.13 | 2.74 | 2.55 | -1.46%
33 | S=C(NCCc1ccccn1)Nc1ccc(Br)cn1 [trovirdine] | 2 | 2.79 | 2.61 | 1.44 | 0.69%
34 | CC(Cc1ccc(O)cc1)NCC(O)c1cc(O)cc(O)c1 (stereo not given) [fenoterol] | 2.01 | 0.82 | 2.19 | 2.52 | 0.86%
35 | O=C(CCc1ccc(O)cc1)c1c(O)cc(O)cc1O [phloretin] | -0.18 | -0.18 | 6.09 | -0.49 | -1.02%
36 | CCCCOC(=O)c1ccccc1Nc1cccc(C(F)(F)F)c1 [ufenamate] | 2.83 | 2.78 | 0.41 | 1.79 | 0.16%
37 | N#Cc1ccc2[nH]c(O)c(-c3ccc(CN4CCOCC4)cn3)c2c1 | -0.78 | -0.13 | -0.01 | 4.77 | 11.4%
38 | CC(C)C[C@H](NC(=O)[C@@H](O)[C@H](N)Cc1ccccc1)C(=O)O [ubenimex] | -0.51 | -0.09 | 2.6 | 0.25 | 1.71%
39 | COc1c2occc2c(OC)c2c(=O)cc(C)oc12 [khellin] | 3.97 | -0.75 | -0.95 | -3.54 | -0.89%
40 | C=CC(=O)Nc1cccc(C)c1Nc1ncc2cc(-c3c(Cl)c(OC)cc(OC)c3Cl)ccc2n1 | -1.66 | -0.88 | -0.76 | 0.98 | 3.67%
